GPR151 ag = activators of human GPR151, primary screen, cell-based, PathHunter beta-arrestin, luminescence; G-protein coupled receptor 151 (Homo sapiens), Q8TDV0; PathHunter beta-arrestin GPR151 cells; activation, % at 11.2 µM; 650,000 tested, 1% active; AID 1508602, 2020; in the data active means activation above about 4.9%;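 further: 0% = median of compound wells and 100% = cells with positive control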
MITF inh = MITF inhibitors, primary screen, biochemical, AlphaScreen, human; Microphthalmia-associated transcription factor (Homo sapiens), O75030; inhibition, % at 2.6 µM; 650,000 tested, 0.91% active; AlphaScreen MITF homodimerization, bead proximity signal; in the data active means inhibition above about 50%;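 further: 0% = vehicle wells with protein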
Target sequence (O75030 whole entry, looked up): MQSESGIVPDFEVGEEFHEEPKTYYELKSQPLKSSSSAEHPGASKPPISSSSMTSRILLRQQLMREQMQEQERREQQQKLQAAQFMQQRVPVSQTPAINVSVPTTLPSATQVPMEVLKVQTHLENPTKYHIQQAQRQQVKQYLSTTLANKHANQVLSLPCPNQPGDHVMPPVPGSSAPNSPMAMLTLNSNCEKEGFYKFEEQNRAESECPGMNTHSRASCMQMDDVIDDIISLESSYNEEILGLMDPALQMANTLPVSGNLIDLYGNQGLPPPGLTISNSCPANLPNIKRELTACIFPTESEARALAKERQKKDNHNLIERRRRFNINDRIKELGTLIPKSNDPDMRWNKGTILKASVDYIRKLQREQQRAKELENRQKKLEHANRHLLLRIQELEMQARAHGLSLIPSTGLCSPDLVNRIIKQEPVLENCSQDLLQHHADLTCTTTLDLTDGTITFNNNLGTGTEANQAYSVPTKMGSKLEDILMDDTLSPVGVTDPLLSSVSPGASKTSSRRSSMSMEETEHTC
TEAD-YAP block = TEAD-YAP interaction inhibition, primary screen, TEAD-YAP interaction inhibitor project, luminescence, HEK-TIYL cells; TEAD-Gal4/YAP UAS-luciferase luminescence; inhibition, % at 9.12 µM; 640,000 tested, 1.4% active; AID 1259422, 2018; in the data active means inhibition above about 32%;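 further: 0% = median of test compound wells and 100% = reference inhibitor wells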
FBW7 activator = FBW7 E3 ligase activators, primary screen, biochemical, AlphaScreen, human; normalized activity (activation), % at 26.1 µM; F-box/WD repeat-containing protein 7 (Homo sapiens), Q969H0; AID 1259310, 2017; AlphaScreen FBW7–phospho-cyclin E peptide binding, activator screen; 650,000 tested, 0.13% active; in the data active means normalized activity above about 1.9%;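 further: purified mutant Fbw7 with reduced substrate affinity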
* marks the source's active call; other numbers are inactive results. An excerpt weighted towards active compounds, which were near 3.4% of everything screened.

SMILES	GPR151 ag	MITF inh	TEAD-YAP block	FBW7 activator
Cc1ccc(-c2nc(CSCC(=O)O)c(C)o2)cc1	-0.8	-3.1	80.9*	-0.4
CCc1cccc(C)c1NC(=O)c1cc(C(=O)OC)cc([N+](=O)[O-])c1	1.0	10.6	-8.7	0.7
Fc1ccccc1Nc1nnc(SCC2CCCCO2)s1 (centres undefined)	-9.9	-1.0	73.1*	0.2
COc1ccc(CC(=O)N(c2ccc(C(C)C)cc2)C2C=CS(=O)(=O)C2)cc1 (centres undefined)	0.7	4.0	3.7	0.0
CCOc1ccccc1NC(=O)c1c(NCc2cc(OC)c(OC)cc2OC)sc2c1CCCC2	-0.7	2.5	6.1	0.1
Cc1ccccc1CNC(=O)C(=O)Nc1cccc(Cl)c1Cl	1.5	2.5	2.2	-0.3
Clc1ccc(COc2ccccc2C2N(c3ccccc3)N=C(c3ccccc3)N2c2ccccc2)cc1 (centres undefined)	0.0	19.7	85.1*	0.4
CCOc1ccc2nc(N3C(=O)Nc4ccccc4N3O)sc2c1	-0.4	6.9	6.2	0.0
CCOc1ccc(C(Nc2ccccn2)c2ccc3cccnc3c2O)cc1 (centres undefined)	1.1	27.0	85.9*	-1.0
CCCCSc1nnc(-c2ccc3c(c2)OCO3)n1C	0.4	13.1	-70.9	2.1*
CCOC(=O)N1CCN(S(=O)(=O)c2ccc(C(=O)Nc3ccc4nc(C)sc4c3)cc2)CC1	0.4	10.2	26.6	-0.1
O=C(Nc1ccon1)c1sc2cc(F)ccc2c1Cl	-2.2	10.3	-41.4	0.7
O=C(c1ccc2c(c1)C(=O)N(c1ccccn1)C2=O)N1CCN(c2ccccc2Cl)CC1	-0.7	15.1	-6.9	0.5
O=C(NCc1ccccc1)c1ccnc(-c2ccc(N3CCOCC3)nc2)c1	-0.9	-10.5	-20.2	0.0
CC(C)N1CCc2c(sc(NC(=O)C(C)(C)C)c2C(N)=O)C1	-0.2	12.6	73.6*	0.7
CSc1nnc(CN(C)Cc2cccc3ncccc23)n1CC1CCCO1 (centres undefined)	0.7	3.2	0.1	0.0
COC(=O)c1cc(NC(=O)c2cccs2)c(=O)n2c(=O)c3c(C)c(C)sc3[nH]c12	0.2	2.4	-5.2	-0.1
CCOC(=O)c1ccc(N/C=C\C(=O)c2ccc3c(c2)OCO3)cc1	-0.9	-10.6	33.0*	0.0
O=C(O)c1cc([N+](=O)[O-])ccc1NCCN1C(=O)C2CC=CCC2C1=O (centres undefined)	-0.4	4.5	3.4	-0.1
COC(=O)Nc1cc([N+](=O)[O-])cc([N+](=O)[O-])c1Br	4.5	-4.4	98.7*	-0.3
COc1ccccc1-c1ccc(N2CCN(S(=O)(=O)c3cccnc3)CC2)nn1	0.7	7.1	-5.3	-0.3
Cc1cc(Cl)c(OCCn2ccnc2)c(Br)c1	-0.8	26.8	-16.5	-0.1
COc1ccccc1C(=O)NNC(=O)c1ccccn1	-2.3	45.1	40.6*	-1.9
O=C(NCc1ncc(C(F)(F)F)cc1Cl)c1c(C(F)(F)F)nc2ccccn12	0.2	6.5	2.3	-0.3
Oc1ccc(Br)c(C(Nc2ccccn2)c2ccc3cccnc3c2O)c1 (centres undefined)	-0.4	12.4	84.5*	-0.3
SMILES	GPR151 ag	MITF inh	TEAD-YAP block	FBW7 activator
COc1ccc(-n2ccn(CC(=O)Nc3cc(C)ccc3OC)c2=O)cc1	0.5	7.8	-2.2	-0.1
O=C(c1ccc2cncc(-c3ccsc3)c2n1)N1CCC(O)CC1	-1.8	-43.1	61.3*	-0.6
CN(c1ccc(Br)cc1)S(=O)(=O)c1cc2c(cc1Cl)NC(=O)CO2	1.9	8.0	1.2	0.0
CC(=O)c1cccc(NC(=O)CN(c2ccccc2)S(C)(=O)=O)c1	-0.6	-18.7	8.1	1.9*
CC(=O)Nc1ccc(Nc2nc(-c3c(C)noc3C)nc3c2ncn3-c2ccsc2)cc1	-1.6	9.6	-3.3	0.3
Cc1ccc(C(=O)/C=C/Nc2ccc(F)cc2F)o1	-0.8	-12.7	61.2*	-0.2
CC(=O)c1cccc(NC(=O)NC2CCS(=O)(=O)C2)c1 (centres undefined)	-1.5	11.7	9.1	0.9
Cc1ccc(C(=O)Nc2ncc(C)s2)c(C)c1	-3.6	6.3	80.2*	0.2
c1c2c(cc3sc(N4CCOCC4)nc13)OCCO2	-5.6	15.4	69.3*	-0.1
Nc1nonc1-c1nc2ccccc2n1CC(=O)Nc1ccccc1F	0.5	0.8	53.9*	-0.1
CC(=O)Nc1ccc(C(=O)OCC(=O)c2ccc(Oc3ccc([N+](=O)[O-])cc3)cc2)cc1	0.0	-5.8	4.1	0.0
O=C(CCC1CCCN(C(=O)CC2CCCCC2)C1)N1CCN(c2ccccn2)CC1 (centres undefined)	0.5	2.0	2.2	-0.1
O=[N+]([O-])c1cc(O)c2ncccc2c1	-1.8	102.7*	20.6	-0.3
CCC(C)(C)c1ccc(OCCCC[n+]2cccc(C)c2)c(C(C)(C)CC)c1	2.0	-21.9	85.0*	0.1
CCN1C(=O)CC(CC(=O)N2CCCN(c3ncccn3)CC2)(c2ccccc2C)C1=O (centres undefined)	2.5	10.8	10.3	0.3
CCn1c(C(O)c2cc(OC)c(OC)c(OC)c2)nc2ccccc21 (centres undefined)	-0.2	15.6	8.9	2.3*
COC(=O)C(C)OC(=O)c1ccc(Cl)c([N+](=O)[O-])c1 (centres undefined)	1.2	5.5	7.2	3.0*
CCc1ccc(-c2csc(NC(=O)c3nc4nc(C)cc(C)n4n3)n2)cc1	-0.3	-8.8	-3.2	0.1
CC(=O)Oc1ccc(C2Nc3c(C(=O)O)cccc3C3C=CCC32)cc1 (centres undefined)	0.1	66.0*	10.3	-1.0
COc1cccc2oc(-c3ccccc3)cc(=O)c12	-10.9	11.6	60.1*	0.1
O=C(O)CCN1C(=O)/C(=C/c2cccc(O)c2)SC1=S	1.5	-2.1	2.3	-0.1
CN(C)S(=O)(=O)N=C1C=CC(=NS(=O)(=O)N(C)C)C=C1	-0.2	54.8*	4.0	0.1
O=c1[nH]c2ccccc2c(O)c1O	-0.7	7.8	38.4*	0.0
CS(=O)(=O)C1=NSC2=NC(=O)/C(=C\c3ccc(SCc4ccco4)o3)C(=N)N21	-0.4	72.3*	1.0	-1.4
O=C(c1cccs1)N1CCN(C2CCCC2)CC1	-0.1	45.0	-9.5	0.1
CNC(=S)N(CCN(C)C)Cc1cc2cc3c(cc2n2nnnc12)OCO3	0.2	-4.3	-0.6	0.0
O=C(Cc1csc(N2CCOCC2)n1)N/N=C/c1ccc(O)c(O)c1O	0.2	65.9*	4.0	-0.8
COc1cc(/C=N/NC(=O)CCN2CCN(C)CC2)cc(OC)c1O	-0.2	51.4*	-1.1	-0.1
O=C(N/N=C/c1ccccc1O)C(=O)Nc1ccccn1	-0.4	60.5*	-16.3	-2.1
COc1ccc2c(c1)CC(c1nc3ccc(-c4cn[nH]c4)cc3[nH]1)NC2 (centres undefined)	0.4	25.5	25.2	0.0
